Hits are enriched below; roughly 1.8% of the tested compounds scored in any of these assays.
PfHsp40 yeast: compounds rescuing yeast from Plasmodium falciparum HSP40 toxicity; S. cerevisiae expressing PfHsp40, growth rescue, ATP luminescence; growth rescue, % at 12.5 µM; hit rate 0.68% among 340,000; AID 504582; in the data active = growth rescue above about 28%, passing the limit was not always enough; inconclusive = no clear call, values can overlap the other calls;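 also: yeast W303a lacking pdr1 and pdr3 grown in galactose medium; growth measured after three days at 30 °C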
SSB-PriA inh: blocks PriA binding to SSB C-terminal tail | AlphaScreen SSBct-PriA binding, biotinylated peptide | inhibition, % at 33 µM | hit rate 0.6% among 430,000 | AID 1272365; in the data active = inhibition mostly above about 37%, no sharp cut-off; inactive = mostly below about 20%
VHR inh abs: blocks human VHR1 dual specificity phosphatase | AID 1654 | P51452 | recombinant VHR phosphatase, pNPP absorbance | inhibition, % at 13.3 µM | hit rate 0.52% among 290,000; in the data active = inhibition above about 50%
Target sequence (P51452 whole entry, looked up): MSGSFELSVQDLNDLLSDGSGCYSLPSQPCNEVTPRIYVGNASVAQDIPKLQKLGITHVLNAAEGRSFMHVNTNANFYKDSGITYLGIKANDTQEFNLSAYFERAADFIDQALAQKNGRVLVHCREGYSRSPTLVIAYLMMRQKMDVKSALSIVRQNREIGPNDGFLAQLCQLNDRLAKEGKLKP
Mtb hypoxia inh: Mtb hypoxia fluorescent reporter inhibition. M. tuberculosis hypoxia-regulated fluorescent reporter, fluorescence. fluorescence inhibition, % (test concentration not listed). hit rate 0.1% among 300,000; in the data active = fluorescence inhibition mostly above about 23%, no sharp cut-off; inactive = mostly below about 17%
RN4220 kill: S. aureus RN4220 growth inhibition | OD600, 16 h | inhibition, % (test concentration not listed) | hit rate 0.33% among 330,000 | AID 1259311; in the data active = inhibition above about 85%
Sa ugtP lethal: compounds lethal to S. aureus RN4220 ugtP deletion mutant; hit rate 0.54% among 330,000; growth inhibition, % (test concentration not listed); OD600 growth, 16 h; in the data active = growth inhibition above about 68%
A number is an active result; . = inactive; ? = inconclusive; / = no result given; ! = repeats disagree.

SMILES	PfHsp40 yeast	SSB-PriA inh	VHR inh abs	Mtb hypoxia inh	RN4220 kill	Sa ugtP lethal
Cc1ccc(S(=O)(=O)N2C(c3cccc(Cl)c3)CC=C(C(=O)O)C2c2cccc(Cl)c2)cc1 (configuration not stated)	/	/	/	.	.	.
Cc1nc2cc(OCc3cc(C(=O)NC(C)c4cnn(C)c4)no3)ccc2s1 (configuration not stated)	.	.	51.1	.	.	.
O=C(c1cccs1)N(c1cccc(Cl)c1)C1C=CS(=O)(=O)C1 (configuration not stated)	.	.	.	.	.	.
COc1cc(NC(=O)CSc2ccc(-c3ccccn3)nn2)cc(OC)c1	221	78	.	.	.	.
Cc1c(Cl)ccc2c(C(O)CBr)cc(-c3ccccc3)nc12 (configuration not stated)	.	.	/	.	.	96
O=C(Cc1ccc(NC(=O)Nc2cccc(C(F)(F)F)c2)cc1)NCc1cccs1	/	.	/	/	/	/
CN(C)S(=O)(=O)c1cccc(NC(=S)Nc2cc(Cl)cc(Cl)c2)c1	.	.	.	.	100	100
CCc1nnc(NS(=O)(=O)c2ccc(Nc3ccc([N+](=O)[O-])c4nonc34)cc2)s1	.	.	.	39	.	.
c1ccc(Nc2cccc(Nc3ccccc3)n2)cc1	54	72	.	/	.	.
CC(c1ccccn1)C(C)(O)C(C)c1ccccn1 (configuration not stated)	.	.	/	.	.	.
O=[N+]([O-])c1ccc(O)c(C=NNC2=NS(=O)(=O)c3ccccc32)c1	/	51	/	/	/	/
CC12CC3(C)CC(C)(C1)CC(NC(=O)N1CCCC1)(C2)C3	310.3	.	.	/	.	.
Cc1ccc(N=C(N=C(N)N[N+](=O)[O-])Nc2ccc(C)cc2)cc1	/	.	/	/	/	/
CCOC(=O)c1ccc(NC(=O)CC2OCCN(CC)C2=O)cc1 (configuration not stated)	53	.	.	.	.	.
COc1ccccc1NC(=O)N(CCN(C)C)Cc1cc2cc(C)ccc2[nH]c1=O	.	.	52	.	.	.
COc1cccc2cc(-c3nnc(NC(=O)c4cc5ccccc5o4)o3)oc12	/	.	/	/	/	/
COc1ccc(C)cc1NCc1ccc([N+](=O)[O-])cc1	.	40	.	.	.	.
CC(=O)OCCNc1cc(N2CCN(C)CC2)c2noc3c2c1C(=O)c1ccccc1-3	.	.	.	54	.	.
COc1ccccc1NC(=S)NNC(=O)c1ccccc1	28.9	.	/	.	.	.
CCOc1ccccc1S(=O)(=O)NCC1CCN(C(=O)Nc2ccccc2OC)CC1	/	.	/	/	/	/
COc1cc(C=NNC(=O)c2cccc(S(=O)(=O)N3CCOCC3)c2)cc(OC)c1O	/	.	/	.	.	.
CN(CC1CCCO1)S(=O)(=O)c1ccc(C(=O)Nc2nc(-c3ccccn3)cs2)cc1 (configuration not stated)	?	44	.	.	.	.
CS(=O)(=O)c1ccc(N2CCC(Cc3ccccc3)CC2)c([N+](=O)[O-])c1	/	41	/	/	/	/
Cc1ccccc1-c1nc(C#N)c(N2CCCC(C)C2)o1 (configuration not stated)	/	66	/	/	/	/
Cc1cccc(NC(=S)NC2CCCCC2)n1	.	.	.	.	.	.
SMILES	PfHsp40 yeast	SSB-PriA inh	VHR inh abs	Mtb hypoxia inh	RN4220 kill	Sa ugtP lethal
CCc1ccc(N2C(=O)CN(Cc3ccc(OC)c(OC)c3)C2=S)cc1	31.4	.	.	.	.	.
COc1ccc(OC)c(/C=N/NC(=O)CSc2cc(C)nc3c(OC)cccc23)c1	.	/	53.0	/	/	/
c1ccc(-c2nc(-c3ccccn3)no2)cc1	.	.	.	.	.	.
CN1/C(=C\C(=O)COC(=O)c2nccnc2N)C(C)(C)c2ccccc21	.	.	/	.	.	.
COc1coc(C(=O)Nc2nccs2)cc1=O	/	.	/	/	/	/
Cc1ccc(NC(=O)C(OC(=O)c2ccc(NC(N)=O)cc2)c2ccccc2)cc1Cl (configuration not stated)	.	.	.	.	101	100
COc1cccc(CNCc2ccc(OC)cc2OC)c1	.	.	55.7	.	.	.
CCc1ccc(S(=O)(=O)NCC2CCN(c3ccncc3)CC2)s1	/	.	/	/	/	/
CCCC(=O)Nc1[nH]c(=S)c(C#N)c(-c2ccc(OC(=O)CCC)cc2)c1C#N	/	97	/	/	/	/
Nc1ccccc1C(=O)NNC1=C(C(=O)C(F)(F)F)CCC1	.	.	.	.	.	.
O=C(NCc1nnnn1-c1cccc(F)c1)c1ccc2c(c1)OCO2	/	.	/	/	/	/
CCOc1ccc2[nH]cc(C(=O)NCCCN3CCOCC3)c(=O)c2c1	.	.	.	.	.	.
NC(=O)c1ccccc1NC(=O)COc1ccc(Cl)cc1	.	.	.	.	.	.
C=CCn1c(-c2ccc(OC)cc2)cnc1SCC(=O)Nc1cccc(Cl)c1	/	39	/	/	/	/
O=C(Cc1csc(Nc2cccc(C(F)(F)F)c2)n1)Nc1cccnc1	/	.	/	/	/	/
C[C@]12CC[C@H](O)CC1=CCC1C2CC[C@@]2(C)C1CC[C@@H]2OCc1ccccc1 (some centres not stated)	.	.	/	.	.	.
COc1ccc(NC(=O)CSCC(=O)N(C)CC(=O)Nc2ccc(Cl)c(C(F)(F)F)c2)cc1	.	.	/	.	.	.
COC(=O)c1[nH]c2ccc(F)cc2c1NS(=O)(=O)c1ccc(OC)cc1	.	.	.	.	.	.
COc1ccc(O)c(/C=N/NC(=O)c2ccc(CSc3nc(C)cc(C)n3)cc2)c1	52	/	.	/	/	/
COC(=O)c1ccccc1NC(=O)CSC1=NC2=C(C(=O)CCC2)[C@H](c2ccco2)C1C#N (some centres not stated)	/	.	/	/	/	/
Fc1cccc(Cl)c1Cn1ncc2ccccc21	.	.	53	.	.	.
CCNC(=O)C(=O)NCCc1ccc2c(c1)CCCN2CC	/	.	/	/	/	/
CC(C)N(Cc1ccccc1)C(=S)NCCN1CCOCC1	35.3	.	.	.	.	.
COc1cccc(-c2c(-c3cc(OC)cc(OC)c3)n(C)c3ccc(-c4cnc(N5CCOCC5)nc4)cc23)c1	.	.	/	45	.	.
O=C(Nc1ccc(NC(=O)c2ccc(Cl)cc2Cl)cc1)c1ccc2c(c1)OCO2	.	.	.	.	.	.
SMILES	PfHsp40 yeast	SSB-PriA inh	VHR inh abs	Mtb hypoxia inh	RN4220 kill	Sa ugtP lethal
Cc1[nH]n(-c2ccccc2)c(=O)c1C=NNC(=O)C(C)C	/	.	/	.	.	.
COc1cccc(C(=O)NNC2=C(C(=O)C(F)(F)F)CCC2)c1	.	.	.	.	.	93.1
Cc1ccc(C)c(Sc2ccc(NC(=O)CCN3C(=O)NC4(CCCC4)C3=O)cc2)c1	31	.	/	.	.	.
O=[N+]([O-])c1cccnc1Sc1ccc(Cl)cc1	.	52	.	.	.	.
O=C(Cc1ccccc1F)Nc1nc(-c2ccc(F)c(F)c2)cs1	242	.	.	.	.	.
COc1ccccc1NCc1ccc(O)c2ncccc12	/	.	/	/	/	/
Cc1[nH]n(-c2ccccc2)c(=O)c1/C=N/N1C(=O)c2ccc3c4c(ccc(c24)C1=O)CC3	.	/	51.3	/	/	/
O=C(Nc1ccc(Cl)c(Cl)c1)Nc1ccc(Br)cc1F	.	.	.	.	100	99
O=C(NC(=S)NNC(=O)c1ccccc1O)c1ccccc1	.	.	.	.	.	.
